Assay results: PubChem BioAssay (NCATS)
Records with an inconclusive call do not appear. Entries that show only a call come without a potency. Calls of active or inactive are those of the source. The call rests on the fitted dose curve; in most records, active means well fitted inhibition curve with a large enough effect; inconclusive means small, poorly fitted or top-dose-only effect; inactive means flat fitted curve, though single readings scatter.

System: Zika virus NS2B-NS3 protease
Test: Primary screen GU AMC qHTS for Zika virus inhibitors (AID 1347154); further: nearly all actives have a fitted effect of over 70% in size
How it was run: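 Unlinked Zika NS2B hydrophilic domain/NS3 protease domain noncovalent complex (25 nM final) in 10 mM Tris-HCl pH 8.0, 0.01% Tween 20, with AMC peptide substrate. Fluorescence (ex 340, em 450 nm) change over 15 min, room temperature; percent inhibition fitted to 4-parameter Hill equation.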

Cc1c(C(=O)c2cccc3ccccc23)c2cccc3c2n1[C@@H](CN1CCOCC1)CO3
Potency: inactive
